Source: PubChem BioAssay
Sampled rows, rich in hits. Any-hit rate of the full collection: about 4.3%.
Peg3 promoter = Peg3 promoter activity inhibition | HeLa PEG-Prom luciferase reporter, luminescence, overnight | inhibition, % at 20 µM | hit rate 1.7% among 360,000 | AID 588405;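 active means inhibition of at least 50% at 20 µM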
TRPM1 prom inh = reduces MITF-dependent TRPM1 promoter luciferase signal | hit rate 0.83% among 330,000 | SK-MEL-5 TRPM1 promoter luciferase, 24 h | inhibition, % at 12.5 µM;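 active means mean inhibition across replicates of 60% or more, whatever share of single replicates reaches that level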
KKLEB cytotox = counter-screen for CF NF-kB inhibitors: cytotoxicity; AID 602141; KKLEB CF airway cells viability, ATPlite luminescence, overnight; active compounds read low; cells stimulated with P. aeruginosa culture filtrate; hit rate 0.36% among 360,000; activity change (cytotoxicity), % at 5 µM;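 active means corrected activity change at or below -50% at 5 µM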
CF NFkB block = inhibitors of cystic fibrosis induced NF-kB. KKLEB NF-kB-GFP reporter, PAF-induced, GFP fluorescence overnight. inhibition, % at 5 µM. hit rate 0.86% among 360,000;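 active means at least 50% inhibition at 5 µM, scaled per plate between neutral and stimulator controls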;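 further: PAF is a Pseudomonas aeruginosa culture filtrate used as stimulus; plate controls were PAF-stimulated DMSO wells for no effect and unstimulated DMSO wells for full effect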
CHOP inh = blocks CHOP induction under ER stress; AID 2732; hit rate 3.8% among 220,000; CHO-K1 CHOP-promoter luciferase, tunicamycin-induced, 15-18 h; inhibition, % at 10 µM;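 active means compounds that reduced the stress-induced luciferase reporter signal by more than about 70% of percent inhibition, limit read from the data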;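 further: 0% = tunicamycin plus vehicle and 100% = wells without tunicamycin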
HIF-2a block = HIF-2a inhibition. 786-0 RCC cells HIF-2a reporter, luciferase luminescence, overnight. inhibition, % at 18.8 µM. hit rate 0.72% among 360,000. AID 624352;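 active means inhibition of the luminescence signal of 40% or more relative to plate controls, in a single-dose primary screen at 18.75 µM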
Starred values were filed as active, the others as inactive; . = no result shown.

SMILES	Peg3 promoter	TRPM1 prom inh	KKLEB cytotox	CF NFkB block	CHOP inh	HIF-2a block
O=c1[nH]c2ccccc2n1CCCSc1cnc2ccccc2n1	-33	-11	-17	40	78*	-38
COc1ccc(OC)c(NC(=O)Nc2nc(C(N)CCc3ccccc3)cs2)c1 (configuration not stated)	100*	.	-18	24	.	-23
Cc1ccc(S(=O)(=O)N2CCN(C(=O)COC(=O)COc3cccc(C(F)(F)F)c3)CC2)c(C)c1	-1	6	8	-55	.	14
CN(C)CC1CC/C(=C\c2ccc(O)cc2)C1=O (configuration not stated)	98*	.	0	47	.	88*
O=C(Nc1ccc2c(c1)OCO2)c1cc(-c2cccc(O)c2)on1	-326	-109	8	-43	.	-337
O=C1OC(c2ccc(O)cc2)(c2ccc(O)cc2)c2ccccc21	20	-3	-15	17	17	23
Cc1sc2nc(SCC(=O)NCc3ccco3)n(CCc3ccccc3)c(=O)c2c1C	14	2	1	-6	95*	-9
CCOc1ccc(NC(=O)CSc2nc(=O)n(CCCN3CCOCC3)c3c2CCC3)cc1	2	-16	1	10	.	20
CC(C)OC(=O)c1cc(NC(=S)Nc2ccc([N+](=O)[O-])cc2)cc(C(=O)OC(C)C)c1	33	24	-4	25	75*	-4
CN(CC(=O)Nc1ccc(F)c(F)c1F)C(=O)C1CCCC1	12	1	0	26	.	4
O=C1NC(=S)N/C1=C/c1ccc2c(c1)OCO2	72*	59	-22	78*	.	20
CCOc1cccc2sc(N(CCN(C)C)C(=O)c3ccc(Br)s3)nc12	2	-2	-7	-6	18	-3
Oc1cccc(-c2nnc(-c3cccc(O)c3)nn2)c1	-13	23	-60*	-2	.	-12
O=S(=O)(c1ccc(Br)cc1)N1CCN(c2ccc3nnc(-c4ccccc4)n3n2)CC1	42	.	-14	10	80*	-14
Cn1cc(Cl)c(C(=O)Nc2cccc(Cl)c2Cl)n1	-142	-49	-5	7	75*	-205
CCNc1nc(Oc2ccc(F)cc2)cc(C(F)(F)F)n1	-1	7	-5	-5	52	24
CCc1nc2ccc(C(=O)NCCCN(C)C)cn2c1N(C)CCCc1ccccc1	53*	.	-10	8	.	0
CC(C)C[C@H](CO)N(Cc1ccccc1)S(=O)(=O)N(Cc1ccccc1)[C@@H](CO)CC(C)C	53*	24	-22	38	.	-11
O=C(NC(c1ccc(Cl)cc1)c1ccsc1)C1CCN(Cc2ccc(Oc3ccccc3)cc2)CC1 (configuration not stated)	12	.	-32	18	.	5
Cc1ccc(Cn2ccc(NC(=O)c3nn(C)cc3[N+](=O)[O-])n2)cc1	48	23	15	-14	20	-70
CC1CCC(=O)N(CCC#N)CC1 (configuration not stated)	-3	-3	-16	11	.	15
CN1CCN(c2ccc(S(=O)(=O)N3CCCCC3)cc2NC(=O)/C=C/c2ccc(Cl)c([N+](=O)[O-])c2)CC1	104*	10	-13	24	.	6
COc1ccccc1/C=C/C=N/NC(=O)c1cc(-c2ccco2)[nH]n1	11	-7	10	-7	9	4
Cc1nc(NC(=O)/C=C/c2ccc(Cl)cc2Cl)sc1C(=O)N(C)C	-57	2	5	4	85*	7
Cc1cc(C(=O)c2ccc(Cl)cc2)c(NC(=O)CCl)s1	89*	20	-46	48	63	4
SMILES	Peg3 promoter	TRPM1 prom inh	KKLEB cytotox	CF NFkB block	CHOP inh	HIF-2a block
Cc1cc(C(F)(F)F)c(C#N)c(SCC(=O)Nc2nc3ccccc3s2)n1	-77	25	-40	-6	66	-35
Cn1nc(-c2ccccc2)c2ncc(C(F)(F)F)cc21	-1	0	8	-12	22	-19
COc1ccc(Nc2ncc(C(=O)N3CCN(c4ccc(F)cc4)CC3)c3ccccc23)cc1	59*	9	-20	24	56	7
Cc1ccc(S(=O)(=O)NCCC(=O)Nc2ccc(Cl)c(Cl)c2)cc1	34	-2	-4	0	83*	13
COc1ccc(NC(=O)c2cc(C)cc(C)c2)cc1S(=O)(=O)N1CCCCC1	26	26	2	37	.	19
Cc1cc(Nc2ccc(Cl)cc2)n(-c2ccccc2)n1	18	0	2	-3	19	14
CC(=O)Nc1c(NC(C)C)c2ccccc2oc1=O	-5	9	-5	-30	18	15
CC(=O)O[C@H]1CC[C@H]2[C@@H]3CCc4cc(O)ccc4[C@H]3CC[C@]12C	28	-9	-12	11	76*	-27
CCCC1CCc2c(c3ccccc3[nH]c2=O)O1 (configuration not stated)	-31	8	-5	32	76*	-21
O=C(CSc1ccc2nnc(-c3ccccn3)n2n1)Nc1ccc(F)cc1F	-7	3	1	-4	.	13
CCN1CCN(c2ccc(S(=O)(=O)N3CCOCC3)cc2NC(=O)/C=C/c2ccc(C)cc2)CC1	-4	-20	24	-18	.	4
C[C@H]1C[C@@H]2[C@H]([C@@H](O)C[C@@]3(C)[C@H]2CC[C@]3(O)C(=O)CO)[C@@]2(C)C=CC(=O)C=C12	-9	5	20	74*	19	17
O=C1CC(c2ccccc2)CC(=O)N1c1ccc(C(F)(F)F)cc1	7	-3	-12	13	.	8
O=C(COc1ccccc1-c1ccccc1)N/N=C/c1cccc2ccccc12	27	53	-8	39	35	14
COc1ccc(CCNC(=O)c2cc(-c3ccccc3)c(N3CCOCC3)s2)c(OC)c1OC	21	-9	-18	8	.	8
COc1ccc(-c2oc3ncnc(NCCCN(C)C)c3c2-c2ccc(OC)cc2)cc1	104*	21	-20	21	.	33
O=C(c1cc2n(n1)C(C(F)(F)F)CC(c1ccco1)N2)N1CCc2ccccc2C1 (configuration not stated)	11	-1	-10	2	83*	-2
O=C(O)CSc1ncnc2scc(-c3ccccc3)c12	-142	-7	6	9	-19	14
N#CC1=C(N)Oc2n[nH]c(-c3cccs3)c2C1c1ccsc1 (configuration not stated)	8	-7	-4	-22	30	12
Cc1sc2ncnc(Nc3ccccc3)c2c1C	-25	-23	2	2	36	-55
O=C1OCC/C1=C\OCCCO/C=C1\CCOC1=O	-12	-5	-1	12	1	11
CCOC1=C2[C@H](c3ccc(CC)cc3)N(S(=O)(=O)c3ccc(C)cc3)C[C@H]2C(C#N)(C#N)C(C#N)(C#N)C1	89*	.	-26	34	.	62*
Cc1cccc(-n2ncc3c2CCCC3NC(=O)CCN2CCCO2)c1C (configuration not stated)	8	1	0	11	.	3
